Results as given in PubChem BioAssay (EPA / NIEHS).
Inconclusive results are not listed. The source made the active and inactive calls. Rule for the calls: active = hit-call score of the fitted dose curve at least 0.9, where 1 is the maximum; inconclusive = response in the unintended direction; inactive = score below 0.9.

Columns and labels:
[1] = ACEA_AR_agonist_AUC_viability: ACEA Biosciences xCELLigence Real-Time Cell Analysis on Androgen Receptor Agonism for Viability (AID 2283775);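 for AC50: viability read 80 hours after compound addition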
Method in brief: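 Viability endpoint from xCELLigence impedance in 22Rv1 prostate cells at 80 h. Eight-point series, 100 uM maximum final.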

[2] = ACEA_AR_antagonist_AUC_viability: ACEA Biosciences xCELLigence Real-Time Cell Analysis on Androgen Receptor Antagonism for Viability (AID 2283776);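 note: 22Rv1 human prostate cancer cells growing on impedance electrode plates; area under impedance growth curve at 80 h after dosing as viability; hits lower the growth signal relative to DMSO meaning cytotoxicity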
Method in brief: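 Real-time electrical impedance tracks 22Rv1 proliferation after continuous compound exposure (top 100 uM final, 1:4 steps, 8 concentrations). The 80 h area-under-curve serves as the cytotoxicity readout relative to DMSO.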

[3] = ACEA_ER_AUC_viability: ACEA Biosciences xCELLigence Real-Time Cell Analysis on Estrogen Receptor Agonism for Viability (AID 2283782);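 note: hit means loss of impedance signal meaning reduced cell growth or viability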
Method in brief: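 Continuous-exposure impedance cell analysis uses T-47D cells in charcoal-stripped serum, eight 1:4 dilutions topping at 100 uM final, biological duplicate. Area under the growth curve at 80 h is fitted against DMSO baseline.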

Question: Which outcome [1] does the source give for `C[Si]1(C)O[Si](C)(C)O[Si](C)(C)O[Si](C)(C)O1` here?
Answer: inactive

Question: What about the outcome [2] of the same compound?
Answer: inactive

Question: With `CCCCCCCC=O` as the compound, how does the outcome [1] read?
Answer: inactive

Question: And the outcome [2]?
Answer: inactive

Question: Which outcome [1] does the source give for `NC(=O)Cn1c(=O)cc(CCN2CCN(c3nccc4sccc34)CC2)c2ccc(F)cc21` here?
Answer: inactive

Question: What about the AC50 [2] of the same compound?
Answer: 12.1 µM (active)

Question: What does the source list for `CCCCCCCCCCCCCCCCCC(=O)O`?
Answer: outcome [1]: inactive; AC50 [2]: 25 µM (active)

Question: With `Cc1ccc(C(C)C)c(O)c1` as the compound, how does the outcome [1] read?
Answer: inactive

Question: What about the outcome [2] of the same compound?
Answer: inactive

Question: And the outcome [3]?
Answer: inactive

Question: With `O=c1[nH]cc(F)c(=O)[nH]1` as the compound, how does the AC50 [1] read?
Answer: 2.42 µM (active)

Question: What about the AC50 [2] of the same compound?
Answer: 1.76 µM (active)

Question: For `FC(F)(F)C(F)(F)C(F)(F)C(F)(F)C(F)(F)C(F)(F)CCI`, which outcome [1] is on record?
Answer: inactive

Question: And the outcome [2]?
Answer: inactive

Question: What about the outcome [3] of the same compound?
Answer: inactive

Question: For `CCOC(=O)C(C)(C)Oc1ccc(Cl)cc1`, which outcome [1] is on record?
Answer: inactive

Question: What about the outcome [2] of the same compound?
Answer: inactive

Question: With `CCCCCCCCCCCC(=O)OC` as the compound, how does the outcome [1] read?
Answer: inactive

Question: What about the outcome [2] of the same compound?
Answer: inactive

Question: For `CCCCCCCCCCCCCO`, which outcome [1] is on record?
Answer: inactive

Question: What about the outcome [2] of the same compound?
Answer: inactive

Question: For `CC1(C)NC(=O)NC1=O`, which outcome [1] is on record?
Answer: inactive

Question: What about the outcome [2] of the same compound?
Answer: inactive

Question: With `NCCO` as the compound, how does the outcome [1] read?
Answer: inactive

Question: What about the outcome [2] of the same compound?
Answer: inactive

Question: Which AC50 [1] does the source give for `O=C(O)CCCCC(=O)O` here?
Answer: 9.92 µM (active)

Question: And the AC50 [2]?
Answer: 3.82 µM (active)

Question: Which results are given for `CC(C)c1ccc(C(=O)N=C(N)N)cc1S(C)(=O)=O`?
Answer: outcome [1]: inactive; outcome [2]: inactive

Question: With `CC1(C)CC(N=C=O)CC(C)(CN=C=O)C1` (configuration not stated) as the compound, how does the AC50 [1] read?
Answer: 25.5 µM (active)

Question: And the outcome [2]?
Answer: inactive
